Among the test systems are NCI-H23 lung; NCI-H226 lung; NCI-H322M lung; HOP-62 NSCLC; NCI-H460 lung; HOP-92 NSCLC; NCI-H522 lung; A549/ATCC NSCLC; 786-0 renal; COLO 205 colon; DU-145 prostate; K-562 leukemia; MALME-3M melanoma; MDA-MB-231 breast; RXF 393 renal; SF-268 CNS; SF-295 CNS; SF-539 CNS; UACC-257 melanoma; M14 melanoma.
Common to all, as to assay: NCI-60 one-dose screen, 48 h (100 = growth as untreated, 0 = no growth, -100 = all killed)
Details in all cases: 10 µM unless noted

The values below come from PubChem BioAssay (NCI).

Where “and” joins values, the source holds several entries; their conditions need not be identical. Identical values can stand only once. About 83,000 compounds went through this panel and 20% of them were active in at least one assay; those are over-represented in the sample as a whole.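 Cell lines were cultured in 96-well plates, exposed to a single compound concentration, and assessed for percent growth 48 hours later.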 A number with no mark means an inactive call. Calls of active or inactive are those of the source. Rule for the calls: active = growth percent below 10; inactive = the rest.

Regarding `CC(C)COC(=O)Cc1ccccc1`, the growth in the assay on NCI-H23 lung was 106%; in the assay with NCI-H226 lung, 99.4%; in the assay with NCI-H322M lung, 104%; with HOP-62 NSCLC it was 101%; in the assay on NCI-H460 lung, 109%; in the assay on HOP-92 NSCLC it was 95.1%. For the same compound, the growth is 99% with NCI-H522 lung; 105% with A549/ATCC NSCLC; 104% in the assay with 786-0 renal; 106% in the assay on COLO 205 colon; 115% with DU-145 prostate; 109% with K-562 leukemia. The growth was 94.4% in the assay on MALME-3M melanoma; 120% with MDA-MB-231 breast; 102% in the assay with RXF 393 renal; 104% with SF-268 CNS; 111% with SF-295 CNS; 97.5% in the assay with SF-539 CNS. The values for the growth in the assay on UACC-257 melanoma and in the assay with M14 melanoma were 104% and 103%, respectively.

As to `CNC(=O)CCl`, the growth with NCI-H23 lung is 101%; with NCI-H226 lung, 90.9%; in the assay with NCI-H322M lung, 102%; in the assay on HOP-62 NSCLC, 98.5%; with NCI-H460 lung it was 107%; in the assay on HOP-92 NSCLC it was 93.7%. For the same compound, the growth in the assay with NCI-H522 lung was 106%; in the assay on A549/ATCC NSCLC, 96.3%; in the assay on COLO 205 colon it was 108%; in the assay on DU-145 prostate, 114%; in the assay on K-562 leukemia, 121%; in the assay on MALME-3M melanoma, 92.5%. The growth in the assay on RXF 393 renal was 110%; with SF-268 CNS, 104%; with SF-295 CNS, 105%; in the assay on SF-539 CNS, 102%; with UACC-257 melanoma it was 92.5%; in the assay on M14 melanoma it was 105%.

As to `O=[N+]([O-])c1cc(Br)c(O)c(Br)c1`, the growth in the assay with NCI-H23 lung was 101%; in the assay with NCI-H226 lung, 93.5%; in the assay on NCI-H322M lung, 105%; in the assay with HOP-62 NSCLC it was 96.9%; in the assay with NCI-H460 lung it was 107%; with HOP-92 NSCLC it was 95.8%. Moreover, the growth in the assay on NCI-H522 lung was 92.7%; with A549/ATCC NSCLC, 98.9%; with 786-0 renal, 102%; in the assay with COLO 205 colon, 112%; in the assay on K-562 leukemia it was 123%; in the assay with MDA-MB-231 breast, 103%. The growth in the assay with RXF 393 renal is 90.2%; in the assay with SF-295 CNS it was 100%; in the assay with SF-539 CNS, 108%; in the assay on UACC-257 melanoma, 95.4%; in the assay with M14 melanoma, 111%.

With `CCN1C(=O)CC(=O)N(CC)C1=S`, the growth in the assay with NCI-H23 lung was 82%; in the assay with NCI-H226 lung it was 103%; in the assay with NCI-H322M lung, 102%; with HOP-62 NSCLC, 172%; in the assay with NCI-H460 lung, 107%; in the assay on HOP-92 NSCLC it was 92.1%. The growth is 84.1% in the assay with NCI-H522 lung; 109% in the assay with A549/ATCC NSCLC; 97.6% in the assay on 786-0 renal; 115% in the assay on COLO 205 colon; 122% in the assay with DU-145 prostate; 107% in the assay on K-562 leukemia. Besides, the growth is 95.8% with MALME-3M melanoma; 107% in the assay on MDA-MB-231 breast; 100% with RXF 393 renal; 101% in the assay on SF-268 CNS; 111% with SF-295 CNS; 96.9% in the assay on SF-539 CNS. For the same compound, the growth in the assay with UACC-257 melanoma is 102%; in the assay with M14 melanoma it was 105%.

For `COc1cc(-c2ccc(N)c(OC)c2)ccc1N`, the growth is 101% with NCI-H23 lung; 110% in the assay on NCI-H226 lung; 84.4% in the assay on NCI-H322M lung; 95.5% in the assay with HOP-62 NSCLC; 114% with NCI-H460 lung; 110% with HOP-92 NSCLC. The growth in the assay with NCI-H522 lung was 131%; in the assay with A549/ATCC NSCLC, 108%; in the assay on 786-0 renal, 106%; with COLO 205 colon, 120%; in the assay with DU-145 prostate it was 103%; with K-562 leukemia, 138%. Further, the growth in the assay with MALME-3M melanoma was 78.1%; with MDA-MB-231 breast, 103%; in the assay on SF-268 CNS, 103%; with SF-295 CNS, 104%; in the assay on SF-539 CNS, 110%; in the assay on UACC-257 melanoma it was 134%. In addition, the growth in the assay on M14 melanoma is 113%.

Regarding `NC(=O)c1c(Br)c(Br)c(Br)c(Br)c1C(=O)O` (tested in a mixture with another compound), the growth in the assay on NCI-H23 lung was 99.9% and 100%; in the assay on NCI-H226 lung, 99.8% and 98.4%; in the assay with NCI-H322M lung, 105% and 114%; in the assay with HOP-62 NSCLC, 124% and 103%; in the assay with NCI-H460 lung, 111%; in the assay on HOP-92 NSCLC, 85.8% and 86%. Also, the growth was 93% and 99.3% with NCI-H522 lung; 102% and 98% with A549/ATCC NSCLC; 109% and 104% in the assay on 786-0 renal; 113% and 104% with COLO 205 colon; 112% and 108% with DU-145 prostate; 80.6% and 79.6% in the assay with K-562 leukemia. The growth is 102% and 91.1% in the assay on MALME-3M melanoma; 87.5% and 94.2% in the assay with MDA-MB-231 breast; 106% and 112% in the assay on RXF 393 renal; 97.7% and 100% in the assay on SF-268 CNS; 97.2% and 98.4% in the assay with SF-539 CNS; 98.7% and 105% with UACC-257 melanoma. Further, the growth in the assay on M14 melanoma was 97.1% and 107%.

Consider `CC[C@H](C)[C@H](NC(=O)c1cnccn1)C(=O)N(C)[C@H](C[C@@H](OC(C)=O)c1nc(C(=O)N[C@@H](Cc2ccccc2)C[C@H](C)C(=O)OC)cs1)C(C)C`, for which the growth in the assay with NCI-H23 lung is 26.2%; in the assay on NCI-H226 lung, 33.6%; in the assay with NCI-H322M lung, 46.3%; in the assay on HOP-62 NSCLC, 17.6%; in the assay with NCI-H460 lung, 8.2% (active); in the assay on HOP-92 NSCLC it was 16.9%. Also, the growth in the assay on NCI-H522 lung is -24.6% (active); with A549/ATCC NSCLC it was 19.2%; in the assay with 786-0 renal it was 24.2%; with COLO 205 colon, -20.3% (active); with DU-145 prostate, 6.92% (active); with K-562 leukemia it was 5.13% (active). Also, the growth is 69.6% with MALME-3M melanoma; -4.71% (active) in the assay on MDA-MB-231 breast; 17.4% in the assay with RXF 393 renal; 19.4% in the assay on SF-268 CNS; -5.89% (active) with SF-295 CNS; -21.9% (active) in the assay with SF-539 CNS. The growth was 44.3% with UACC-257 melanoma and -5.51% (active) in the assay on M14 melanoma.

With `Cc1ccc(NC2=N[C@]34CC(=O)CC[C@]3(C)[C@H]3CC[C@]5(C)C(=O)CC[C@H]5[C@@H]3C[C@@H]4S2)c(C)c1`, the growth with NCI-H23 lung is 54.2%; in the assay on NCI-H226 lung, 72.8%; in the assay with NCI-H322M lung, 79.5%; in the assay with HOP-62 NSCLC, 45.7%; in the assay with NCI-H460 lung, 45.8%; with HOP-92 NSCLC, 65.9%. The growth is 24.6% in the assay with NCI-H522 lung; 61.1% in the assay with A549/ATCC NSCLC; 5.54% (active) in the assay on 786-0 renal; 62.4% with COLO 205 colon; 25.9% in the assay on DU-145 prostate; 5.33% (active) with K-562 leukemia. Further, the growth is 27.3% in the assay on MALME-3M melanoma; 26.6% in the assay with MDA-MB-231 breast; 28.8% in the assay with RXF 393 renal; 46.9% in the assay with SF-268 CNS; 63.8% with SF-295 CNS; 8.46% (active) with SF-539 CNS. Moreover, the growth with UACC-257 melanoma is 65.6%; with M14 melanoma, 37.9%.
